We go through 63 compounds from paper PMC4552634, “A New Set of Chemical Starting Points with Plasmodium falciparum Transmission-Blocking Potential for Antimalarial Drug Discovery” (PLoS ONE, 2015).

Hit rate of the full screen: of about 13,000 compounds, about 3,200 (25%) showed an effect of 50% or more. This is one part of the list.

The experiment deals with P. falciparum stage V gametocytes. Details: BacTiter-Glo ATP luminescence viability of purified stage V gametocytes in 384-well plates, per cent inhibition versus DMSO. The settings on record: 48 h, 5 µM; inhibitor.
As to `Cn1cncc1C(=O)Nc1ccc(-c2cccc(-c3nc4ccc(C(F)(F)F)cc4[nH]3)c2)cc1` [TCMDC-137062], the “% Inhibition” value is -23.24%.

For the compound `COc1cc2ncnc(Nc3ccc(OCc4ccccc4)c(OCc4ccccc4)c3)c2cc1OC` [TCMDC-131922], the “% Inhibition” value is given as -20.12%. Take `CCn1c(-c2nonc2N)nc2c(-c3cccc(Cl)c3)ncc(OCCCNCCc3cnc[nH]3)c21` [TCMDC-135919]: the “% Inhibition” value is reported as 106.8%. As for `CCOC(=O)c1[nH]c(-c2ccc(-c3ccccc3)cc2)nc1N` [TCMDC-131797], the “% Inhibition” value is -4.943%.

As to `CCN(CCCN1CCCCC1)c1cc(C)nc(Nc2ccc(C)cc2Br)n1` [TCMDC-132441], the “% Inhibition” value is 94.55%. On to `CN(C)CC1CCCN1Cc1ccccc1-c1cnn(C)c(=O)c1Oc1ccccc1F` (stereo not drawn) [TCMDC-135099], for which the “% Inhibition” value is listed as 9.933%.

For `CSc1ccc(NC(=O)Nc2cc(C)nc3ccccc23)cc1Br` [TCMDC-139874], the “% Inhibition” value turned out to be -51.95%. For `Cc1cc(OCc2ccncc2)cc2c1C(=O)CC(C)(C)O2` [TCMDC-131314], the “% Inhibition” value is listed as 21.7%. For the compound `O=C(Nc1ccc(C(F)(F)F)cc1)Nc1ccccc1N1CCNCC1` [TCMDC-133726], the “% Inhibition” value is listed as 29.85%.

As to `COc1ccc(-c2ccc(CNCc3ccccc3)cc2)cc1S(=O)(=O)NCCN1CCCC1` [TCMDC-132230], the “% Inhibition” value is 103.5%. With `CCCCCNc1nc2nc(N)nc(N)c2nc1-c1ccccc1` [TCMDC-141983], the “% Inhibition” value came to -14.59%. Regarding `O=C(CC1SC(N2N=C(c3cccs3)CC2c2ccccc2)=NC1=O)Nc1ccccc1F` (stereo not drawn) [TCMDC-124761], the “% Inhibition” value stood at 0.7985%. As for `Cc1nc(Nc2ccc(F)cc2)nc(N2CCc3ccccc3[C@@H]2C)c1C` [TCMDC-141073], the “% Inhibition” value was -42.65%. In the case of `COc1cc(Nc2nccc(NCC(O)c3ccc(C(F)(F)F)cc3)n2)cc(OC)c1OC` (stereo not drawn) [TCMDC-136589], the “% Inhibition” value came out at -6.814%. Take `COC(=O)C(Cc1ccccc1)NC(=O)NC1CCN(c2ccnc(Nc3ccc(F)cc3)n2)C1` (stereo not drawn) [TCMDC-133597]: the “% Inhibition” value turned out to be 34.56%.

On to `COc1ccccc1OCCN(CC(O)COc1cccc2[nH]c3ccccc3c12)CC(O)COc1cccc2[nH]c3ccccc3c12` (stereo not drawn) [TCMDC-141980], for which the “% Inhibition” value was -17.57%. With `N#Cc1ccc2c(c1)CCN(CCC1CCC(Nc3ncnc4ccccc34)CC1)C2` (stereo not drawn) [TCMDC-139358] the figure was -22.56%; with `CC=Cc1cc(Cc2cnc(N)nc2N)cc(CCC)c1OC` [TCMDC-137634], -1.983%. On to `CCC(C)CN1CCC(N(C)c2cc(NC(=O)c3cccc(C)c3)ccn2)CC1` (stereo not drawn) [TCMDC-134950], for which the “% Inhibition” value came out at -9.268%. As for `Cc1cc(N[C@@H](CC(C)C)C(=O)NCCOc2ccccc2)nc(NCC2CCCCC2)n1` [TCMDC-134919], the “% Inhibition” value worked out at -82.39%. Regarding `COc1ccc2c(c1)CC(NCc1ccc(-c3ccc4nc[nH]c4c3)cc1)C2` (stereo not drawn) [TCMDC-133483], the “% Inhibition” value is listed as 36.76%. Turning to `CC1CN(c2cnn(Cc3cccc(NC(=O)Nc4ccc(F)cc4[N+](=O)[O-])c3)c(=O)c2Cl)CC(C)N1` (stereo not drawn) [TCMDC-141934], the “% Inhibition” value worked out at 17.4%. `CN1CCN(Cc2ccc(-c3cccc(-c4nc5ccccc5[nH]4)c3)cc2)CC1` [TCMDC-132542]: the “% Inhibition” value amounted to 58.54%. The result for `COc1ccc(NC(=O)/C=C/c2ccccc2Cl)cc1OCCN1CCN(c2ccncc2)CC1` [TCMDC-140732] reads 4.813%; that for `O=C(/C=C/c1ccc(Cl)c(Cl)c1)NC1CCC(CN2CCC(c3nc4ccc(O)cc4[nH]3)CC2)CC1` (stereo not drawn) [TCMDC-140227], 3.463%; that for `CC(C)(C)c1ccc(NC(=O)c2cccc(CN3CCN(Cc4cccc(O)c4)CC3)c2)cc1` [TCMDC-136604], -36.18%.

For the compound `O=C(Nc1cccc(-c2csc(-c3ccccc3)n2)c1)c1cccs1` [TCMDC-123904], the “% Inhibition” value worked out at 22.98%. For the compound `CC(=O)c1c(Nc2c(C)cc(C)cc2C)oc(C)cc1=O` [TCMDC-125654], the “% Inhibition” value is on record as 7.725%.

`O=C(Nc1ccc(Cl)cc1)Nc1ccc(OCC(O)CN2CCCCC2)cc1` (stereo not drawn) [TCMDC-123519]: the “% Inhibition” value is listed as 4.072%.

In the case of `O=C(Nc1ccc(N2CCN(Cc3cccc(F)c3)CC2)cc1)c1cccs1` [TCMDC-134999], the “% Inhibition” value was -0.3438%. For `C=CCOc1ccc2ccccc2c1CNCCCCCCNCc1c(OCC=C)ccc2ccccc12` [TCMDC-137340], the “% Inhibition” value was 119.9%. Consider `NCc1ccc(CNCc2ccc(-c3ccc(-c4nc5cc(C(F)(F)F)ccc5[nH]4)s3)cc2)cc1.O=C(O)C(F)(F)F` [TCMDC-132814], for which the “% Inhibition” value was 75.71%. As for `Cc1nc2ccc3nc(NC(=O)c4ccno4)sc3c2s1` [TCMDC-124989], the “% Inhibition” value stood at -34.07%. Regarding `O=C(CCc1ccco1)NC1CCN(CC2(c3ccc(Cl)cc3)CCC2)CC1` [TCMDC-124834], the “% Inhibition” value is 42.25%.

As for `CC(C)(C)C(=O)Nc1c(-c2cc(=O)oc3cc4c(cc23)CCC4)oc2ccccc12` [TCMDC-125081], the “% Inhibition” value is on record as 76.3%.

Take `CCCCCCCCn1c2c(c(=N)c3c1CCC3)CCC2` [TCMDC-125309]: the “% Inhibition” value was determined as 92.39%. Consider `CC(O)C1CCCCN1C(=O)c1cccc(-c2ccc(-c3nc4cc(C(F)(F)F)ccc4[nH]3)cc2)c1` (stereo not drawn) [TCMDC-132334], for which the “% Inhibition” value is listed as -28.97%. With `CNC(=O)/C=C/c1cc(NC(=O)Nc2cc(C)nc3c(F)cccc23)ccc1OC` [TCMDC-140324] the figure was -6.922%; with `Cn1nc(-c2ccc(CNC3CCc4ccccc43)cc2)c2cnc(NCCCN3CCCC3)nc21` (stereo not drawn) [TCMDC-135036], 65.55%. Take `CC(C)CNCc1cccc(-c2cccc(CN(C(=O)c3cccs3)C3CCN(Cc4ccccc4)CC3)c2)c1` [TCMDC-140565]: the “% Inhibition” value worked out at 96.32%.

Regarding `CCOC(=O)/C(=N\OC(C(=O)OC(C)(C)C)c1ccccc1)c1csc(NC(c2ccccc2)(c2ccccc2)c2ccccc2)n1` (stereo not drawn) [TCMDC-131980], the “% Inhibition” value is 21.22%. In the case of `O=C(O)C(F)(F)F.OCC1CCN(Cc2cccc(-c3ccc(-c4nc5cc(C(F)(F)F)ccc5[nH]4)s3)c2)CC1` [TCMDC-133126], the “% Inhibition” value worked out at 5.885%.

For the compound `CNC(=O)c1cnc(Nc2ccc(N3CCOCC3)cc2)nc1Nc1cccc(O)c1` [TCMDC-141385], the “% Inhibition” value turned out to be -8.649%. Regarding `O=[N+]([O-])c1cc2c(cc1C=NNc1nc(Nc3ccccc3)nc(Nc3ccccc3)n1)OCO2` [TCMDC-124249], the “% Inhibition” value is -0.02415%.

Turning to `NC(N)=NN=C1C=Cc2cccc3cccc1c23` [TCMDC-137662], the “% Inhibition” value is given as -87.82%. For the compound `FC(F)(F)c1ccc2[nH]c(-c3ccc(-c4ccc(CNCC5CCCO5)cc4)s3)nc2c1.O=C(O)C(F)(F)F` (stereo not drawn) [TCMDC-133092], the “% Inhibition” value was -19.94%.

For the compound `O=C(Nc1cccc(-c2csc(NC(=O)c3ccc4ccccc4c3)n2)c1)c1ccc2ccccc2c1` [TCMDC-124033], the “% Inhibition” value was -5.611%.

For the compound `Cc1cc(N[C@@H](CC(C)C)C(=O)NCCc2ccccc2)nc(NCc2ccccc2C)n1` [TCMDC-134911], the “% Inhibition” value amounted to -9.933%.

On to `O=C(Nc1ccc2nc3n(c(=O)c2c1)CCCCC3)C(=O)N1CCN(c2ccc(F)cc2)CC1` [TCMDC-125293], for which the “% Inhibition” value was found to be -18.55%. With `CCC(C)NS(=O)(=O)c1ccc2nc(Nc3ccc(C)cc3)n(C3CCCCC3)c2c1` (stereo not drawn) [TCMDC-136232], the “% Inhibition” value was found to be -89.75%. Take `COc1ccc(-c2nc(NC(=O)CS(=O)(=O)c3ccc(C)cc3)sc2C)cc1` [TCMDC-124318]: the “% Inhibition” value is reported as 31.51%. Consider `Cc1cc(N[C@@H](CC(C)C)C(=O)NCCc2ccccc2)nc(NCCc2ccc(F)cc2)n1` [TCMDC-134796], for which the “% Inhibition” value turned out to be 48.22%.

Take `CC(C)c1nc(N2CCN(C(=S)NCc3ccccc3)CC2)c(C#N)c2c1COC(C)(C)C2` [TCMDC-124093]: the “% Inhibition” value is given as 85.74%. As to `COc1cc2c(Nc3ccc(NC(=O)c4ccccc4)cc3)ncnc2cc1OCCCN1CCOCC1` [TCMDC-125873], the “% Inhibition” value is listed as -52.63%. Regarding `Cc1cc(C(F)(F)F)n2nc(C(=O)N(Cc3cncn3Cc3ccccc3F)CC3CC3)cc2n1` [TCMDC-132463], the “% Inhibition” value was -10.43%. The result for `COc1cccc(NC(=O)CSc2nc(-c3ccccc3Cl)ns2)c1` [TCMDC-123544] reads 62.62%. The result for `CCNc1cc(C)nc(Nc2ccc(NS(=O)(=O)c3ccccc3)cc2)n1` [TCMDC-124954] reads -28.24%. For the compound `COc1ccc2nccc([C@@H](O)CN3CCC(NC(=O)CCC(=O)c4cc(C(C)(C)C)ccc4OC)CC3)c2c1` [TCMDC-141108], the “% Inhibition” value came to 21.12%.

Consider `CCS[C@@H]1O[C@H](COC(=O)c2ccccc2)[C@H](OC(=O)c2ccccc2)[C@H](OC(=O)c2ccccc2)[C@H]1OC(=O)c1ccccc1` [TCMDC-137162], for which the “% Inhibition” value was determined as 42.17%.

As for `Cc1nnc2c(NC(=O)NC3CCCC3)cc3cc(-c4ccc(CN5CCCCC5)cc4)ccc3n12` [TCMDC-136711], the “% Inhibition” value is listed as 3.866%. The result for `Cn1cnc2c(SCc3ccccc3OCc3ccccc3)ncnc21` [TCMDC-136495] reads -28.48%; that for `C=C[C@H]1CN2CC[C@H]1C[C@H]2[C@H](O)c1cc(-c2ccc(Cl)cc2)nc2ccc(OC)cc12` [TCMDC-139009], 109.5%. On to `CC(=O)Nc1nc(C(=O)Nc2cccc(-c3ccc4c(cnn4CC4CC4)c3)c2)cs1` [TCMDC-133147], for which the “% Inhibition” value is on record as 49.64%.

Broadly, the % Inhibition is the change of the read-out against control, counted positive when it falls.
